From the supplement of paper PMC9334596
Several values for one entry are separate records, joined by “and”; a condition that tells them apart may be missing. Equal values may be shown once. Over roughly 5,300 compounds, “PER2::LUC luminescence relative to vehicle control” has its median near 0.96; the highest 2% begin near 1.3. Shown is part of a subset that was picked to be rich in the highest values.

Tested on: mPer2Luc MEF
Experiment: PER2::LUC luminescence relative to vehicle control (fold of vehicle); higher = higher PER2::LUC reporter signal
Conditions: 10 µM
Outline: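 In 384-well plates, ~3000 mPer2Luc reporter mouse embryonic fibroblasts per well were cultured in DMEM with 10% FBS at 37 °C and 5% CO2 for 48 h before compounds from commercial libraries were added at 10 μM. ONE-Glo luciferase readings were taken 24 h and 30 h after treatment. Each value is PER2::LUC luminescence given as fold of vehicle control.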

| SMILES | PER2::LUC luminescence (time after treatment 24 h) | PER2::LUC luminescence (time after treatment 30 h) |
| --- | --- | --- |
| C=CC[C@@H]1[C@H](O)CC[C@@]2(C)[C@H]1CC[C@@H]1[C@@H]2CC[C@]2(C)[C@@H]([C@H](C)CCCC(C)C)CC[C@@H]12 | 0.994 | 0.987 |
| C/C(O)=C(\C#N)C(=O)Nc1ccc(C(F)(F)F)cc1 | 1.32 and 1.08 | 1.56 and 1.07 |
| CC[C@H](C)[C@@H]([C@@H](CC(=O)N1CCC[C@H]1[C@H](OC)[C@@H](C)C(=O)N[C@@H](Cc1ccccc1)c1nccs1)OC)N(C)C(=O)[C@@H](NC(=O)[C@@H](NC)C(C)C)C(C)C | 0.338 | 0.385 |
| C[n+]1ccc(C=Cc2ccc3ccccc3c2)cc1 | 0.908 | 1.07 |
| COC(=O)CC1CC(c2ccc(O)cc2)=NO1 (stereo not drawn) | 1.51 | 1.75 |
| CCCCC[C@H](O)/C=C/[C@@H]1[C@@H](C/C=C\CCCC(=O)O)[C@H](O)C[C@H]1O | 1.1 | 1.1 |
| CC1=C(/C=C/C(C)=C/C=C/C(C)=C/C=C/C=C(C)/C=C/C=C(C)/C=C/C(=O)[C@]2(C)C[C@@H](O)CC2(C)C)C(C)(C)C[C@H](O)C1 | 0.964 | 0.922 |
| CC(=O)CC(=O)Nc1ccc(Cl)c(C(F)(F)F)c1 | 1.35 | 1.37 |
| COc1nccnc1NS(=O)(=O)c1ccc(N)cc1 | 1 | 1.97 |
| O=C(O)c1ccccc1 | 0.918 | 0.766 |
| C=C[C@@](C)(O)CC[C@H]1C(=C)CC[C@H]2C(C)(C)CCC[C@]12C | 0.946 | 0.911 |
| O=c1cc(-c2ccc(O)cc2)oc2cc(O)c([C@@H]3O[C@H](CO)[C@@H](O)[C@H](O)[C@H]3O)c(O)c12 | 0.972 | 0.983 |
| C/C1=C\CC(C)(C)/C=C/C(=O)/C(C)=C/CC1 | 1.08 | 1.06 |
| CCN(CC)CCOC(=O)c1ccc(N)cc1 | 1.07 and 0.897 | 1.58 and 0.928 |
| CC(=O)Nc1ccc(O)cc1 | 0.846 | 0.81 |
| CNC(=O)c1cc(Oc2ccc(NC(=O)c3cccc(C(F)(F)F)c3)cc2)ccn1 | 1.15 | 1.14 |
| O=C(Nc1ccc(Cl)cc1)c1cc(Br)ccc1O | 0.822 | 0.728 |
| CC(COc1ccc(/C=C/c2ccccc2)cc1)[N+](C)(C)C (stereo not drawn) | 0.936 | 1.02 |
| NC(=O)C[n+]1cccc(C(=O)O)c1 | 1.18 | 1.08 |
| C[C@H]1CC[C@@H](C(C)(C)O)CC2=C1CC[C@@H]2C | 1.46 | 1.05 |
| CCCCC(=O)O[C@]1(C(=O)CO)[C@@H](C)C[C@H]2[C@@H]3CCC4=CC(=O)C=C[C@]4(C)[C@@]3(F)[C@@H](O)C[C@@]21C | 0.684 and 0.795 | 1.37 and 1.15 |
| OC[C@H]1O[C@@H](O[C@H]2[C@H](O)[C@@H](O)C(O)O[C@@H]2CO)[C@H](O)[C@@H](O)[C@H]1O (stereo partly drawn) | 1.03 | 1.06 |

| SMILES | PER2::LUC luminescence (time after treatment 24 h) | PER2::LUC luminescence (time after treatment 30 h) |
| --- | --- | --- |
| CCCCOc1ccc(CC(=O)NO)cc1 | 1.01 | 1.01 |
| CC(C)(C)c1nc2c3cc[nH]c(=O)c3c3cc(F)ccc3c2[nH]1 | 0.802 | 0.906 |
| NCCCC[C@H](NC(=O)[C@@H]1CCCN1C(=O)[C@@H]1CSSC[C@H](N)C(=O)N[C@@H](Cc2ccccc2)C(=O)N[C@@H](Cc2ccccc2)C(=O)N[C@@H](CCC(N)=O)C(=O)N[C@@H](CC(N)=O)C(=O)N1)C(=O)NCC(N)=O | 1.08 | 1.13 |
| CCCCCCCCOC(=O)C=Cc1ccc(OC)cc1 | 1.04 | 1.09 |
| CC(=O)O[C@H](CC(=O)O)C[N+](C)(C)C | 1.03 | 0.967 |
| C/C=C\c1ccc(OC)cc1 | 1 | 1.03 |
| COc1ccc2[nH]c([S@@+]([O-])Cc3ncc(C)c(OC)c3C)nc2c1 | 1.02 and 1.01 and 1.11 | 1.01 and 0.923 and 1.08 |
| O=Nc1c(-c2c(O)[nH]c3cc(Br)ccc23)[nH]c2ccccc12 | 0.663 | 0.788 |
| CC(C)=CCc1c(O)ccc(C(=O)/C=C/c2ccc(O)cc2)c1O | 0.904 | 0.903 |
| CC1(C)[C@@H](O)CC[C@]2(C)[C@H]3C(=O)C=C4[C@@H]5C[C@@](C)(C(=O)O)CC[C@]5(C)CC[C@@]4(C)[C@]3(C)CC[C@@H]12 | 1.22 and 0.966 | 1.5 and 0.907 |
| O=c1oc2ccc(O)cc2c2c1NCCC2 | 0.764 | 1.05 |
| CCCCC(CC)COC(=O)C=Cc1ccc(OC)cc1 (stereo not drawn) | 1.09 | 1.14 |
| COC(=O)[C@@H]1OC(=O)C2OC23[C@@]1(C)CCC1[C@@]2(C)CCC(=O)C(C)(C)C2C[C@@H](OC(C)=O)[C@]13C (stereo partly drawn) | 0.9 | 0.921 |
| O=C(O)Cc1cccc(OCCCN(Cc2cccc(C(F)(F)F)c2Cl)CC(c2ccccc2)c2ccccc2)c1 | 1.4 | 1.47 |
| CCC(=O)OCC(=O)[C@@]1(OC(=O)CC)[C@@H](C)C[C@H]2[C@@H]3CCC4=CC(=O)C=C[C@]4(C)[C@@]3(F)[C@@H](O)C[C@@]21C | 0.454 and 0.475 | 1.01 and 0.98 |
| COCCCOc1ccnc(C[S+]([O-])c2nc3ccccc3[nH]2)c1C (stereo not drawn) | 1.15 and 1.39 and 1.44 | 1.12 and 1.68 and 1.47 |
| CCCC[C@@H](C)/C=C(C)/C=C(\C)C(=O)NC1=C[C@@](O)(/C=C/C=C/C=C/C(=O)NC2=C(O)CCC2=O)[C@@H]2O[C@@H]2C1=O | 0.951 | 0.934 |
| O=C1/C(=C/c2ccc(O)c(O)c2)Oc2c1ccc(O[C@@H]1O[C@H](CO)[C@@H](O)[C@H](O)[C@H]1O)c2O | 0.983 | 0.93 |
| COc1ccccc1-c1nc(-c2ccccn2)no1 | 0.948 | 0.943 |
| CC(=O)Oc1ccc(O)cc1 | 0.907 | 1.01 |
| CC1(C)[C@@H](OC(=O)CCC(=O)O)CC[C@]2(C)[C@H]3C(=O)C=C4[C@@H]5C[C@@](C)(C(=O)O)CC[C@]5(C)CC[C@@]4(C)[C@]3(C)CC[C@@H]12 | 0.965 and 0.646 | 0.891 and 1.01 |
| O=C(c1ccc(OCCN2CCCCC2)cc1)c1c(-c2ccc(O)cc2)sc2cc(O)ccc12 | 0.35 | 0.69 |
